Assay results taken from ChEMBL document CHEMBL1201862, “PubChem BioAssay data set” (2004).
The whole screen tested about 400,000 compounds, of which about 2,100 (0.53%) were called active. Roughly 14% stayed inconclusive and do not appear here. The rule behind the calls is not given here. Shown is part of a subset that was picked to be rich in actives.

biological target: Ataxin-2 (Homo sapiens) (UniProt Q99700); assay: qHTS for Inhibitors of ATXN expression.; type: functional
Sequence (Q99700 whole entry): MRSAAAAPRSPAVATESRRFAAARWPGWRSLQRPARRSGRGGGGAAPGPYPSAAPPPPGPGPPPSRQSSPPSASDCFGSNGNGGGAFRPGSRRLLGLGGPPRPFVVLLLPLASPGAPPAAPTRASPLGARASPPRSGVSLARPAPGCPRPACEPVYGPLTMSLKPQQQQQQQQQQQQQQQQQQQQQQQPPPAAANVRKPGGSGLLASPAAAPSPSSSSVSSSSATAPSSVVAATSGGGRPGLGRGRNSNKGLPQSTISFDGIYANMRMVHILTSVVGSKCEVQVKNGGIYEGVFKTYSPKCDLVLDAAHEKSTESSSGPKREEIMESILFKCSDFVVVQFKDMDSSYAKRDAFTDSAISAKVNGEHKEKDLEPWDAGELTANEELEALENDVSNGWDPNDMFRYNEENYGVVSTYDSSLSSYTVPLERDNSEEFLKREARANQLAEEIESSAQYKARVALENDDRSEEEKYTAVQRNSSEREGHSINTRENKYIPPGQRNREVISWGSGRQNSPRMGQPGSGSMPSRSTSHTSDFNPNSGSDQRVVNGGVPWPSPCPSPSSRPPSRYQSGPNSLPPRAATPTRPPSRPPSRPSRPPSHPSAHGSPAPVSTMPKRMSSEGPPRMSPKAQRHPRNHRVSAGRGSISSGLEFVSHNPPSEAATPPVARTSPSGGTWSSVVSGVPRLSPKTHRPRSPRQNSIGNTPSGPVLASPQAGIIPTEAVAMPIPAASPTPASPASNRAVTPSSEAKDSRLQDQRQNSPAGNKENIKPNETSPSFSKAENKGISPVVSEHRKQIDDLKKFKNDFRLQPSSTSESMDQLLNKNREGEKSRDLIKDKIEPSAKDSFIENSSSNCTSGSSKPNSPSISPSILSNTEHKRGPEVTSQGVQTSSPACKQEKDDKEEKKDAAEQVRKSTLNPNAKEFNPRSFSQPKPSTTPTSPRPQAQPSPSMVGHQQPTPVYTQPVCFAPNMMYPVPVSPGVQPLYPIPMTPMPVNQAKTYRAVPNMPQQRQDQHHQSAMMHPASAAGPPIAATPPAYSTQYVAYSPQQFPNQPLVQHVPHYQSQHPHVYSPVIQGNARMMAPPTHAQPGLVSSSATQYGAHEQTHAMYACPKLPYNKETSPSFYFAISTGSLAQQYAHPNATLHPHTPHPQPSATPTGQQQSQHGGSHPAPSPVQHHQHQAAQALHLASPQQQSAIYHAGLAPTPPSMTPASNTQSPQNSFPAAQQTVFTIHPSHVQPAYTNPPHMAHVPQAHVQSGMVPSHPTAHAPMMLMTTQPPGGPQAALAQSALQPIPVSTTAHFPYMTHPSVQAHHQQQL

Compound	Potency
N#CC1=C(N)Oc2cc(O)ccc2C1c1ccc(Br)s1 (configuration not stated)	inactive
Cn1c(-c2c(N)n(C3CCCC3)c3nc4ccccc4nc23)nc2ccccc21	inactive
CCCCN(CCCNC(=O)c1cc(Nc2ccc(OC)c(OC)c2)nc2ccccc12)Cc1ccccc1	22.4 µM (active)
COc1ccc(C2C3=C(O)CC(C)(C)CC3=Nc3c2c(=O)[nH]c(=O)n3Cc2ccccc2)cc1OC (configuration not stated)	inactive
COc1ccc2oc(=O)c(-c3nnc(N)s3)cc2c1	inactive
NS(=O)(=O)c1ccc(N2N=C(c3ccc(Br)cc3)CC2c2ccc(F)cc2)cc1 (configuration not stated)	inactive
O=C(Cc1ccc(Cl)cc1)NCCc1ccc(F)cc1	inactive
OC(CNc1ccccc1)Cn1ccc2ccccc21 (configuration not stated)	inactive
Cc1cccc(NC(c2ccccc2C)c2ccc3ccc(C)nc3c2O)n1 (configuration not stated)	inactive
Cc1c(Cc2ccccc2)c(=O)oc2cc(O)cc(O)c12	inactive
CCCN(CCC)C(=O)CSc1c2c(nc3ccc(Cl)cc13)CCCC2	39.8 µM (active)
CCOc1cc(C(N)=O)cc(Br)c1OCc1ccccc1	inactive
CSC(SC)=C(C#N)C(=O)c1ccccc1	39.8 µM (active)
Fc1ccc(N2N=C(c3cccs3)CC2c2ccccc2)cc1 (configuration not stated)	inactive
N#Cc1cc(-c2ccccc2)[nH]c1-c1nccc2ccccc12	inactive
CN(C(=O)COC(=O)c1cc(-c2ccc(Cl)s2)nc2ccccc12)C1CCS(=O)(=O)C1 (configuration not stated)	inactive
CC(=O)Oc1cc2oc(=O)cc(C)c2cc1Cl	inactive
COc1ccc(CCNC(=O)c2coc(=O)c(Br)c2)cc1	20 µM (active)
Cc1ccccc1-n1c2nc(=O)n(C)c(=O)c-2cc2ccccc21	inactive
COc1cc(-c2oc3ccc(C)cc3c(=O)c2O)cc(OC)c1OC	inactive
CCOC(=O)COc1cccc2c(=O)n(CC(=O)N3CCC(C)CC3)ccc12	inactive
C#CCOCCOCCOCCNc1nc(N2CCN(C(=O)CCCCCCCCCCNC(=O)[C@H](CCCCN)n3cc(C)nn3)CC2)nc(N2CCN(C(=O)CCCCCCCCCCNC(=O)[C@@H]([C@H](C)O)n3cc(C)nn3)CC2)n1	22.4 µM (active)
O=C(C1=C[C@@H](C2CCCCC2)C[C@@H](OCc2ccc(CO)cc2)O1)N1CCN(Cc2ccccc2)CC1	39.8 µM (active)
Cc1cc(C(C)(C)C)n2nc(C)c(-c3ccccc3)c2n1	inactive
N#Cc1sc2nc(-c3cccs3)cc(-c3ccc(Cl)cc3)c2c1N	inactive
O=C(CCCCCn1c(=S)[nH]c2ccc(N3CCOCC3)cc2c1=O)NCc1cccc(Cl)c1	inactive

Compound	Potency
CCCOC(=O)c1cccc(Nc2nc(-c3cccnc3)nc3ccccc23)c1	35.5 µM (active)
O=C1C=C(C#Cc2ccc(Oc3ccccc3)cc2)C[C@@H](c2ccc(F)cc2)C1	28.2 µM (active)
CCc1cc2c(-c3ccccc3)cc(=O)oc2cc1OC(=O)c1cccs1	inactive
COCc1cc(N2CCCC2)nc(-c2ccccc2)n1	inactive
O=C(c1ccc(S(=O)(=O)N2CCCCC2)cc1)N1CCc2ccccc2C1	inactive
CCCOc1ccc(C(=O)c2ccccc2C(=O)OC2CCOC2=O)cc1OCCC (configuration not stated)	39.8 µM (active)
Cc1ccc(NC(=O)CSC(C)C(=O)OCc2cc(=O)oc3cc(O)ccc23)cc1 (configuration not stated)	inactive
COc1ccc(C(=O)c2oc3ccccc3c2NC(=O)c2ccc(F)cc2)cc1	inactive
Cc1cc2[nH]c3c4ccccc4nc(C)c3c2cc1C	28.2 µM (active)
COCc1cc(C)nc2sc(C(=O)Nc3ccc(C(C)=O)cc3)c(N)c12	inactive
Nc1ccc2c3[nH]c4cc(N)ccc4cc-3nc2c1	inactive
N#CC1=C(N)N2C(=C(C#N)C1c1cccc(Br)c1)Nc1ccccc12 (configuration not stated)	inactive
Cc1cc(O)c(C(C)C)cc1C1(c2cc(C(C)C)c(O)cc2C)OC(=O)c2ccccc21	31.6 µM (active)
CCN(CC)c1ccc(C(=O)OCC(=O)N(C(C)C)C(C)C)cc1	inactive
CN(C)CCN/C=C1/C(=O)N(Cc2ccccc2)C(=O)c2ccccc21	inactive
O=[N+]([O-])c1ccc(C2=NN(c3ccccc3)C(c3ccco3)C2)cc1 (configuration not stated)	inactive
O=C(NN/C=C1/C(=O)N(c2ccc(Cl)cn2)C(=O)c2ccccc21)C1CC1	inactive
COc1ccc(CCNC(=O)CCCn2c(=O)c3ccccc3n(CC(=O)Nc3ccc(C)cc3Cl)c2=O)cc1OC	20 µM (active)
Fc1ccc(NC(S)=Nc2nccs2)cc1	inactive
Cc1cc(-c2ccnc(-n3ncc(C(=O)NC(C)(C)CO)c3C3CC3)n2)c(C)s1	inactive
Cc1[nH]c2ccccc2c1C(O)CN1CCC2(CC1)OCCO2 (configuration not stated)	inactive
Cc1noc(C)c1S(=O)(=O)Nc1ccc2c(c1)C(=O)N([C@@H](C)CO)C[C@H](C)[C@@H](CN(C)Cc1ccc(C(F)(F)F)cc1)OCCCC[C@H](C)O2	20 µM (active)
O=S(=O)(Oc1ccc(Cl)cc1)c1cccc2cccnc12	inactive
CCOc1ccc(-c2nnc(SCC(=O)Nc3ccc4c(c3)c3ccccc3n4CC)n2N)cc1	31.6 µM (active)
COc1cc(-c2cnc3c(NC(C)=O)cc(-c4ccc(N5CCN(C)CC5)cc4)cn23)cc(OC)c1OC	39.8 µM (active)
Oc1c(C(Nc2cccc(C(F)(F)F)c2)c2ccncc2)ccc2cccnc12 (configuration not stated)	inactive
